Source: PubChem BioAssay (National Center for Advancing Translational Sciences (NCATS))
GLS inhibitor = qHTS for Inhibitors of Glutaminase (GLS); Glutaminase kidney isoform, mitochondrial (Homo sapiens), O94925; Potency, µM (doses to about 45.5 µM), most hits filed as inhibitors; 410,000 tested, 0.21% active; AID 624170, 2012; GLS enzymatic activity, qHTS titration
Target sequence (O94925 whole entry, looked up, canonical isoform): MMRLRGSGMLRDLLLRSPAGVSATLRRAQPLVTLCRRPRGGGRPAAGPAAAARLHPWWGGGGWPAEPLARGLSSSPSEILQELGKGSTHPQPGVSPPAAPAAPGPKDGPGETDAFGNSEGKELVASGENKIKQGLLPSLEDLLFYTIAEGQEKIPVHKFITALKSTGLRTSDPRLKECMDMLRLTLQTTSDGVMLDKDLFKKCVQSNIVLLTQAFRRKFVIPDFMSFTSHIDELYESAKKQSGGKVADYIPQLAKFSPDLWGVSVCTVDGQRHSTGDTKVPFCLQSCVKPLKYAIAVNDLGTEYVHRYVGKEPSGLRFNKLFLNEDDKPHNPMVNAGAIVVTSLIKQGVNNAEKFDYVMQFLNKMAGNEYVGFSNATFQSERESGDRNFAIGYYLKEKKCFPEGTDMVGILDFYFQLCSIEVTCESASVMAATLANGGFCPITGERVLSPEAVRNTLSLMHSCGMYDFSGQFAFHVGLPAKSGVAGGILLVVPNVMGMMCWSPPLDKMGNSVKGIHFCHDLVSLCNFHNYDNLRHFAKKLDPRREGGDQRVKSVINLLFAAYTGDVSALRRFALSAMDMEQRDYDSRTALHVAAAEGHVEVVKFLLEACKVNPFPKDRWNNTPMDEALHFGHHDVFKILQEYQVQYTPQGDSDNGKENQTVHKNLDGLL
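Assay buffer: 45 mM KH2PO4 pH 8.2, 0.02% Tween-20. hKGA acts on L-glutamine (1 mM solution added); product glutamate is reported by an oxidase/peroxidase Amplex Red coupling, with fluorescence taken at baseline and 30 min.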
Tb PGK inh = qHTS Assay to Find Inhibitors of Phosphoglycerate Kinase | 380,000 tested, 0.043% active | PGK/GAPDH coupled, Kinase-Glo luminescence, 60 min | Potency, µM (top dose mostly 57.5 µM), usual class: inhibitors | AID 602233, 2012 | Phosphoglycerate kinase, glycosomal (Trypanosoma brucei brucei), P07378; also: nearly all actives have a fitted effect of over 60% in size
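Recombinant glycosomal PGK reaction used 1,3-bisphosphoglycerate generated in-well by GAPDH (100nM final) in 100mM TEA pH 7.6, 5mM MgCl2, 0.01% Tween-20. After 60 minutes at room temperature, ATP was read by Kinase-Glo Plus luminescence end-point.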
USP1 inh = Inhibitors of USP1/UAF1: Primary Screen; Ubiquitin carboxyl-terminal hydrolase 1 (Homo sapiens), O94782; recombinant USP1/UAF1, Ub-Rhodamine cleavage fluorescence; Potency, µM (highest dose often 57.1 µM), usual class: inhibitors; 390,000 tested, 0.23% active; also: nearly all actives have a fitted effect of over 60% in size
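In this screen, compounds sit with the deubiquitinase complex (1nM) for 15 min at room temperature before Ub-Rho is added at 150nM final. Fluorescence rise is then followed for 6 reads every 60 seconds.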
PI4K2A inh = qHTS for small molecular inhibitors of PI4K2A | Phosphatidylinositol 4-kinase type 2-alpha (Homo sapiens), Q9BTU6 | purified PI4K2A, ADP-Glo luminescence, 1 h; hits give low values | activity change, negative = inhibition, % at 76.9 µM | 420,000 tested, 0.13% active; in the data active = activity change below about -50%; inconclusive = mostly about -30% to -49%
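PI4K2A activity was measured by ADP-Glo luminescence: enzyme (4 ug/mL stock) and phosphatidylinositol (1.2 mM stock) in Tris pH 7.5/MgCl2/EGTA/Triton X-100 buffer were reacted with ATP (300 microM stock) for one hour at ambient temperature.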
Large screens that a line does not name were inactive; ! = a repeat was not active. Most compounds without a hit are left out; they make up all but 0.53% or so of the library. Unless noted, calls follow the shape of the dose curve; as a rule, active = well fitted curve in the direction sought with a large enough effect; inconclusive = small, poorly fitted or top-dose-only effect, or another doubt; inactive = no such curve, though single readings can be large; an effect the other way counts as inactive or inconclusive.

O=C(O)C(=O)Nc1cccc(-c2nn[nH]n2)c1	none (no result: GLS inhibitor, Tb PGK inh, USP1 inh)
O=C(O)CCCNc1cc(N2CCN(C(=O)c3ccco3)CC2)c2noc3c2c1C(=O)c1ccccc1-3	GLS inhibitor inconclusive, USP1 inh 28µM, PI4K2A inh inconclusive
NC(=O)CC[C@@H]1NC(=O)[C@H](Cc2ccccc2)NC(=O)[C@H](Cc2ccc(O)cc2)NC(=O)CCSSC[C@@H](C(=O)N2CCC[C@H]2C(=O)N[C@@H](CCCN=C(N)N)C(=O)NCC(N)=O)NC(=O)[C@H](CC(N)=O)NC1=O	none (no result: GLS inhibitor, Tb PGK inh, USP1 inh)
COc1cc(OC)c(NC2=CC(=O)C(=O)c3ccccc32)cc1Cl	USP1 inh 17.8µM
O=C1CC(NC2CCN(C(=O)c3cccc(F)c3)CC2)C(=O)N1 (stereo unspecified)	GLS inhibitor 11µM
CC(C)c1ccc(N=c2c([N+](=O)[O-])nn(-c3ccc4c(c3)OCCO4)n2O)cc1	GLS inhibitor 11µM
c1cncc(-c2cccnc2)c1	PI4K2A inh -65
CCc1cc(=O)oc2cc(C)c(CN3CCCC(C)C3)c(O)c12 (stereo unspecified)	PI4K2A inh -50.9
CC1CCc2cccc3c2N1c1cc(C#N)c(C#N)cc1O3 (stereo unspecified)	USP1 inh 28.2µM
O=C(Cn1cnc2sc(-c3ccccc3)cc2c1=O)NCc1ccco1	GLS inhibitor inconclusive, Tb PGK inh 13µM, PI4K2A inh inconclusive
CCN(CC)C(=O)Cn1c(C)c(/C=C/c2cc[n+](C)cc2)c2ccccc21	USP1 inh 25µM
O=c1[nH]c(Nc2ccccc2)cc2cc(Br)ccc12	USP1 inh 1.1µM, PI4K2A inh inconclusive
O=C(NCc1nc2ccccc2[nH]1)c1ccc(S(=O)(=O)N2CCOCC2)cc1	Tb PGK inh 22.4µM
O=C1C(=Cc2cccs2)C(=O)c2ccccc21	PI4K2A inh inconclusive
Cc1cc(CCCOc2c(C)cc(-c3noc(C(F)(F)F)n3)cc2C)on1	none (no result: GLS inhibitor, Tb PGK inh, USP1 inh)
Oc1ccc(NCc2ccc(OCc3ccccc3Cl)cc2)cc1	USP1 inh 31.6µM, PI4K2A inh inconclusive
COc1ccc(OC)c(Nc2cc3ccccc3c(=O)[nH]2)c1	USP1 inh 5µM, PI4K2A inh inconclusive
CCOC(=O)CC1C(=O)NCCN1c1nc2ccc(C)cn2c(=O)c1/C=C1\SC(=S)N(CC(C)C)C1=O (stereo unspecified)	USP1 inh 12.6µM
N#Cc1ccc2sn(-c3ccccc3)c(=O)c2c1	GLS inhibitor 6.3µM
CC(=O)Oc1ccc2c(c1)O/C(=C\c1ccncc1)C2=O	USP1 inh 28.2µM
CC(N)C(=O)NCC(=O)NC1CSSCC(C(=O)O)NC(=O)C(CO)NC(=O)C(C(C)O)NC(=O)C(Cc2ccccc2)NC(=O)C(C(C)O)NC(=O)C(CCCCN)NC(=O)C(Cc2c[nH]c3ccccc23)NC(=O)C(Cc2ccccc2)NC(=O)C(Cc2ccccc2)NC(=O)C(CC(N)=O)NC(=O)C(CCCCN)NC1=O (stereo unspecified)	none (no result: Tb PGK inh, USP1 inh, PI4K2A inh)
C=C(C)C(=O)Oc1ccc(N=Nc2ccc(C)cc2)ccc1=O	GLS inhibitor inconclusive, Tb PGK inh 2.8µM
COc1ccc(/C(C)=C/C(=O)O)c(OC)c1	none (no result: GLS inhibitor, Tb PGK inh, USP1 inh)
CCc1ccc(NCc2cc3cc4c(cc3n(CC(=O)Nc3ccc(Cl)cc3)c2=O)OCO4)cc1	GLS inhibitor 12.6µM, USP1 inh inconclusive
CCCN1C(=O)/C(=C/c2c(N3CCNC(=O)C3CC(=O)OCC)nc3c(C)cccn3c2=O)SC1=S (stereo unspecified)	USP1 inh inconclusive
Cc1cc(C)c(S(=O)(=O)Nc2cc(SCC(=O)O)c(O)c3ccccc23)cc1C	USP1 inh inconclusive, PI4K2A inh inconclusive
Nc1c(C(=O)O)cnc2c(-c3ccc(Cl)cc3)cnn12	Tb PGK inh 32µM
Cc1cc(NS(=O)(=O)c2ccc(NC(=O)CSc3nnc(SCc4ccc(Cl)cc4)s3)cc2)nc(C)n1	none (no result: GLS inhibitor, Tb PGK inh, USP1 inh)
O=C(CNCc1ccccc1[N+](=O)[O-])N1CCC2(CC1)OCCO2	none (no result: GLS inhibitor, Tb PGK inh, USP1 inh)
O=C(Nc1cccc(C(F)(F)F)c1)c1cnn(-c2cccc(F)c2)c1C1CCNCC1	none
COC1=C(c2ccccc2)C(=O)c2ccccc2C1=O	USP1 inh 14µM
COC(=O)C[C@H]1CC[C@H]2[C@H](COc3ccc(NC(=O)c4cccs4)cc3C(=O)N2C)O1	none (no result: GLS inhibitor, Tb PGK inh, USP1 inh)
O=C(NC(Cc1ccccc1)C(=O)O)/C(=C/c1ccco1)NC(=O)c1cccc(Br)c1 (stereo unspecified)	GLS inhibitor 18µM
Nc1c(C(=O)N/N=C/c2cccnc2)oc2nc(-c3ccco3)cc(-c3ccco3)c12	none
O=S(=O)(O)c1cc(O)c(N=Nc2ccc(O)cc2O)c2ccccc12	GLS inhibitor inconclusive, Tb PGK inh 25µM, USP1 inh inconclusive, PI4K2A inh inconclusive
CCOC(=O)c1sc(=NC(=O)c2c(F)cccc2F)n(C)c1C	GLS inhibitor 17.8µM
O=C(COC(=O)c1cc(NS(=O)(=O)c2cccs2)ccc1O)Nc1ccc(F)c(F)c1F	GLS inhibitor 13µM
O=c1oc(-c2ccc(O)c(O)c2)cc2cccc(O)c12	GLS inhibitor inconclusive
CCCCn1c(NC(=O)c2ccc(Br)o2)c(S(=O)(=O)c2ccccc2)c2nc3ccccc3nc21	USP1 inh 28µM
C/C(=N\NC(=S)Nc1ccccc1C)c1ccc(O)cc1	GLS inhibitor 10µM
Oc1ccc(NCc2ccc(OCc3ccccc3)cc2)cc1	GLS inhibitor 11.2µM!, USP1 inh 3.16µM, PI4K2A inh inconclusive
COCC1=C(C(=O)OC(C)OC(=O)OC(C)C)N2C(=O)C(NC(=O)/C(=N\OC)c3csc(N)n3)C2SC1 (stereo unspecified)	none (no result: Tb PGK inh, USP1 inh, PI4K2A inh)
O=C(O)c1ccc(NC2=C/C(=N/S(=O)(=O)c3cccs3)c3ccccc3C2=O)cc1	Tb PGK inh inconclusive, USP1 inh 5.01µM, PI4K2A inh -52.0
CCn1cc(/C=C/c2cc[n+](C)cc2)c2ccccc21	USP1 inh inconclusive (no result: Tb PGK inh)
Cc1ccc(Cl)cc1NC1=C/C(=N\S(=O)(=O)c2cccs2)c2ccccc2C1=O	USP1 inh 3.16µM, PI4K2A inh inconclusive
CC(=O)CC/C=C(\C)CC/C=C(\C)CC/C=C(\C)CCC=C(C)C	none (no result: GLS inhibitor, Tb PGK inh, USP1 inh)
O=C1/C(=N\S(=O)(=O)c2cccs2)C([n+]2ccccc2)=C([O-])c2ccccc21	USP1 inh inconclusive
Nc1ccc2nc3c(=O)n(C4CCCCC4)c(=O)[nH]c3nc2c1	none
Cc1ccc(C(=O)Nc2ccc(C(=O)N3CCCCC3)cc2)o1	Tb PGK inh inconclusive, PI4K2A inh -53
COc1cc2c(cc1OC)C(c1ccccc1)=NCC2	none
COc1ccc2cc3cc(C(=O)NCc4ccco4)oc3nc2c1	none
CN1CCN(N)CC1	none (no result: GLS inhibitor, Tb PGK inh, USP1 inh)
Nc1nc2ccc(Br)cc2s1	none
Cc1cc(NC(=O)Nc2nnc(N(C)Cc3ccccc3)s2)ccc1Br	USP1 inh 31.6µM
COc1ccc(N2Cc3cccc(C(=O)Nc4cc(C)cc(C)c4)c3C2=O)cc1	USP1 inh inconclusive
Cc1ccc2nc(-c3ccc(NC(=O)CSc4nnc(-c5ccccc5)n4Cc4ccco4)cc3)sc2c1	none (no result: GLS inhibitor, Tb PGK inh, USP1 inh)
COc1ccc2nc(NNC(=O)c3cc(=O)c4ccccc4o3)sc2c1	USP1 inh 28µM
CCc1ccc(NCc2cc3cc4c(cc3n(CC(=O)Nc3ccccc3C)c2=O)OCCO4)cc1	GLS inhibitor 11.2µM, USP1 inh inconclusive
C[C@H]1C[C@H](O)c2ccsc2S1(=O)=O	none (no result: GLS inhibitor, Tb PGK inh, USP1 inh)
C[C@H]1Cn2nnc(-c3ccccc3)c2Cn2c3ccccc3c(=O)n21	none (no result: GLS inhibitor, Tb PGK inh, USP1 inh)
CCOC(=O)/C(C#N)=C/C=C1/C=CC=CN1C	none
N#C/C(=C/c1ccc(N2CCCCCC2)o1)c1cccc(F)c1	USP1 inh 25µM
CS(=O)(=O)c1ccc2c(c1)sc1nc(=O)c(/C=C3/C=CC(=O)C(O)=C3)c(N)n12	Tb PGK inh 13µM, USP1 inh inconclusive
Cc1ccc(NC2=CC(=O)C(=O)c3ccccc32)cc1	USP1 inh 25.1µM, PI4K2A inh -66.3
CCOC(=O)CCC(=O)OC1C(OC2C(C)C(OC3CC(C)(OC)C(O)C(C)O3)C(C)C(=O)OC(CC)C(C)(O)C(O)C(C)C(=O)C(C)CC2(C)O)OC(C)CC1N(C)C (stereo unspecified)	none (no result: Tb PGK inh, USP1 inh, PI4K2A inh)
